Active and inactive are the calls of the source.
How the values were obtained:
[1] = binders of probe aFSTL3 on microarray, primary screen, stem cell growth factor project, biochemical, small-molecule microarray, fluorescence 635/667 (AID 1064); details: higher = more signal;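 note: measures binding of the biotinylated anti-FSTL3 antibody to printed compounds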
[2] = binders from COS7 lysate, DM2A8 probe, primary screen, torsin A project, cell lysate, small-molecule microarray, fluorescence 635/667 (AID 1065); details: higher = more signal, COS7 lysate expressing mutant human TOR1A
[3] = binders of probe aFGF2 on microarray, primary screen, stem cell growth factor project, biochemical, small-molecule microarray, fluorescence 635/667 (AID 1067); details: higher = more signal;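 note: measures binding of biotinylated aFGF2 protein to printed compounds on slides; z-score merges feature fluorescence and signal-to-noise across triplicate slides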
[4] = binders of probe aFGF10 on microarray, primary screen, stem cell growth factor project, biochemical, small-molecule microarray, fluorescence 635/667 (AID 1071); details: higher = more signal;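 note: score merges 667 nm spot intensity and signal to noise from triplicate slides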
[5] = target: Neurogenic locus notch homolog protein 2 (Homo sapiens) (UniProt Q04721); test: Notch2 binders on small-molecule microarrays, primary screen, biochemical, small-molecule microarray, 635 nm fluorescence, stem cell growth factors (AID 1073); details: Notch2 binding, higher = more signal
[6] = target: Pro-neuregulin-1, membrane-bound isoform (Homo sapiens) (UniProt Q02297); test: NRG1 binders on small-molecule microarrays, primary screen, psychiatric disease protein project, biochemical, small-molecule microarray, fluorescence 635/667 (AID 1075); details: NRG1 binding, 635 nm fluorescence, higher = more signal;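 note: score combines 667 nm spot fluorescence with signal to noise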
[7] = system: Neuregulin-1 EGF-like domain; test: binders of neuregulin-1 EGF-like domain, primary screen, biochemical, small-molecule microarray, 635 nm fluorescence (AID 1081); details: small-molecule microarray binding, higher = more signal;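 note: binding of the protein to compounds printed on small-molecule microarray slides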
[8] = FRG1 promoter luciferase signal modulators, primary screen, FRG1 inhibition for FSHD, cell-based, C2C12 myotubes, firefly/Renilla luciferase, luminescence (AID 1084); details: higher = more signal, called active from +8 up or from −8 down
[9] = binders of probe aFST on microarray, primary screen, stem cell growth factor project, biochemical, small-molecule microarray, fluorescence 635/667 (AID 1086); details: higher = more signal;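 note: score merges 667 nm fluorescence with signal-to-noise of each printed compound spot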
[10] = binders of probe aHhip on microarray, primary screen, stem cell growth factor project, biochemical, small-molecule microarray, fluorescence 635/667 (AID 1087); details: higher = more signal;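 note: score merges spot fluorescence at 667nm with spot signal to noise ratio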
[11] = system: PRMT1 (protein arginine N-methyltransferase 1); test: PRMT1 binders on small-molecule microarrays, primary screen, biochemical, small-molecule microarray, 635 nm fluorescence (AID 1088); details: small-molecule microarray binding, higher = more signal;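 note: binding of Prmt1 protein to compounds spotted on small-molecule microarray slides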
[12] = yeast growth modulation, basal conditions, primary screen, YJM789 clinical isolate, OD600, 24 h (AID 1089);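 note: growth of clinical yeast isolate S. cerevisiae YJM 789 seeded 1000 cells per well; test concentration not given here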; details: S. cerevisiae YJM789 growth, higher = more signal, called active from +8 up or from −8 down
[13] = fission yeast growth modulation, primary screen, strain 972, OD600, 24 h, no modulator (AID 1090);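 note: basal condition with compound alone and no growth modifier present; test concentration not given here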; details: S. pombe 972 growth, higher = more signal, called active from +8 up or from −8 down
[14] = S. cerevisiae growth modulation with rapamycin, primary screen, strain BY4716, OD600, 96 h (AID 1091); details: higher = more signal, called active from +8 up or from −8 down; note: test concentration not given here
[15] = target: Torsin-1A-interacting protein 2 (Homo sapiens) (UniProt Q8NFQ8); test: LULL1 binders on small-molecule microarray, primary screen, cell lysate, human LULL1 lysate, 635/667 nm fluorescence (AID 1092); details: hLULL1 lysate binding, 635 nm fluorescence, higher = more signal;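 note: probe is lysate of COS7 cells overexpressing human LULL1; score merges per-feature 667 nm fluorescence with signal-to-noise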
[16] = E. coli growth modulation, two-sided OD650, primary screen, E. coli filamentation project, strain DRC41, 24 h (AID 1093); details: OD650, 24 h, higher = more signal, called active from +8 up or from −8 down;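 note: MC1000 strain lacking acrAB efflux and sulA so SOS filamentation is blocked; test concentration not given here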
[17] = small-molecule microarray binders of probe aLefty2, primary screen, biochemical, biotinylated probe, 635/667 nm fluorescence (AID 1094); details: higher = more signal;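 note: score merges spot fluorescence near 667 nm with spot signal-to-noise ratio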
[18] = system: Noggin (protein binding on small-molecule microarray); test: Noggin binders on small-molecule microarray, primary screen, biochemical, 635/667 nm fluorescence (AID 1095); details: 635 nm fluorescence, higher = more signal;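 note: score merges 667 nm feature fluorescence with signal to noise over triplicate slides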
[19] = target: Neurogenic locus notch homolog protein 3 (Homo sapiens) (UniProt Q9UM47); test: NOTCH3 binders on small-molecule microarray, primary screen, biochemical, 635/667 nm fluorescence (AID 1096); details: NOTCH3 binding, 635 nm fluorescence, higher = more signal
[20] = small-molecule microarray binders of probe aEGFR, primary screen, biochemical, biotinylated probe, 635/667 nm fluorescence (AID 1097); details: higher = more signal;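 note: probe is a biotinylated anti-EGFR antibody binding compounds printed on slides; score combines fluorescence near 667 nm and signal to noise of each spot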

Sequence of Neurogenic locus notch homolog protein 2 (Homo sapiens) (Q04721 whole entry, looked up, canonical isoform): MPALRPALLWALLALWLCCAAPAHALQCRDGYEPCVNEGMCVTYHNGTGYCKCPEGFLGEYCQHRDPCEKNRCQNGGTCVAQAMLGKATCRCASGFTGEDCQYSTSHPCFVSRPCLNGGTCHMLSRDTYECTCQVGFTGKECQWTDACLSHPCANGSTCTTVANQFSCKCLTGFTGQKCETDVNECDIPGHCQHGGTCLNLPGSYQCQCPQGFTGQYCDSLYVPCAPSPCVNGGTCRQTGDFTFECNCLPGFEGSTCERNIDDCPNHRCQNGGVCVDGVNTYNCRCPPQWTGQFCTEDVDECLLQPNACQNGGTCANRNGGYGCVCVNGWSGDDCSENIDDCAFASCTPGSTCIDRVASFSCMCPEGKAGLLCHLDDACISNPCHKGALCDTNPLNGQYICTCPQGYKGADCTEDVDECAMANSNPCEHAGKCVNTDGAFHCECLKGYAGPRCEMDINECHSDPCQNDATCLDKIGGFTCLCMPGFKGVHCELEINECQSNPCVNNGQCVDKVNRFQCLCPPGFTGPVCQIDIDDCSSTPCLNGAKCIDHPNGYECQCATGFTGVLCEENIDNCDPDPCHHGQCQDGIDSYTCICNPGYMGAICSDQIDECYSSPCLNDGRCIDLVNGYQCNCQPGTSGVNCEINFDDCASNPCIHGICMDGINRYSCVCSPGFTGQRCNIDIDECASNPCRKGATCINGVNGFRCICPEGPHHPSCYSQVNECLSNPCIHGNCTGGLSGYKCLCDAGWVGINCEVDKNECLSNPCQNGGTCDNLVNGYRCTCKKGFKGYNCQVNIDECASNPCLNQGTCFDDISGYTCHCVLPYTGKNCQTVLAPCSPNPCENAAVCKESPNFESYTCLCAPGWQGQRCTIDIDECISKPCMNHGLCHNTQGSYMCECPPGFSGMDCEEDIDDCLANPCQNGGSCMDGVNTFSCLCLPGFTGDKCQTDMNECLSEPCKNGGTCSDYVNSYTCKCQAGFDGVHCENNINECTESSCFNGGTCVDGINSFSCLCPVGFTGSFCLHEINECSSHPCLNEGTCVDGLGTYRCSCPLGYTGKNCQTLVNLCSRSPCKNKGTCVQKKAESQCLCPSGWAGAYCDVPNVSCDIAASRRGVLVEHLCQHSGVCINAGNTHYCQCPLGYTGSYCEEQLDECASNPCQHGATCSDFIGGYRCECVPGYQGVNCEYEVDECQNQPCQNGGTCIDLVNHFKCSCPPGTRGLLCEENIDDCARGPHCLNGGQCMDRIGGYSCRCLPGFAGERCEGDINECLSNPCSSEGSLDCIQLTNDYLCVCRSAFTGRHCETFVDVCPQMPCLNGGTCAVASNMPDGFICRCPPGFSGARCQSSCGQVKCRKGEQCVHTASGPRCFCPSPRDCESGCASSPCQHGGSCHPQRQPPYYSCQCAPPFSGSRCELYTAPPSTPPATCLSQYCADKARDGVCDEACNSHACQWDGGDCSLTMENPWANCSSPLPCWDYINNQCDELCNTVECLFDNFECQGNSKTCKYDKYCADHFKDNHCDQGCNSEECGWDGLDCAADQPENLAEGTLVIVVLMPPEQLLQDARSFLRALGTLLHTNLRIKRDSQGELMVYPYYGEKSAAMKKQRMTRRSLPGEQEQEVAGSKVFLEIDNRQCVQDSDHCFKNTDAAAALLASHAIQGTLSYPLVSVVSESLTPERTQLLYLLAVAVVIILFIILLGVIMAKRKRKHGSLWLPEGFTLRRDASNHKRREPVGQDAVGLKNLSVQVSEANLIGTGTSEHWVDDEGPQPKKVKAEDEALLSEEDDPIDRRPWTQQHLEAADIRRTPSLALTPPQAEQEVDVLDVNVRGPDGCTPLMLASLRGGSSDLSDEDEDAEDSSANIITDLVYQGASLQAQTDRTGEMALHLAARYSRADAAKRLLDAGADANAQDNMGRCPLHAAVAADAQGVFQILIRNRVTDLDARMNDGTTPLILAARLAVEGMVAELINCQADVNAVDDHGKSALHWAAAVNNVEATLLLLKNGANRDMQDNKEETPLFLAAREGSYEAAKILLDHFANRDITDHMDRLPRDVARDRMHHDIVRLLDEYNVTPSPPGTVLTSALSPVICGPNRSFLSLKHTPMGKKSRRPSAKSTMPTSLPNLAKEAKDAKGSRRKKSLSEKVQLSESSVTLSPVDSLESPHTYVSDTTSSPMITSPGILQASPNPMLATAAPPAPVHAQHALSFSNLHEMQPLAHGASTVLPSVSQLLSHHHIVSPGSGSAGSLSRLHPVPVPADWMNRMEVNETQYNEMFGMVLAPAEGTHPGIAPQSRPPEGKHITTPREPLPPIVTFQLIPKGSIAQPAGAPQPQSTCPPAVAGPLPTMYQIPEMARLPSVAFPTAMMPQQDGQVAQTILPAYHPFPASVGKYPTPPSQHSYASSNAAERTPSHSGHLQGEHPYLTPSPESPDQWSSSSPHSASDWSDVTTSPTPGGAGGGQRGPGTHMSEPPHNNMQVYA
Sequence of Neurogenic locus notch homolog protein 3 (Homo sapiens) (Q9UM47 whole entry, looked up): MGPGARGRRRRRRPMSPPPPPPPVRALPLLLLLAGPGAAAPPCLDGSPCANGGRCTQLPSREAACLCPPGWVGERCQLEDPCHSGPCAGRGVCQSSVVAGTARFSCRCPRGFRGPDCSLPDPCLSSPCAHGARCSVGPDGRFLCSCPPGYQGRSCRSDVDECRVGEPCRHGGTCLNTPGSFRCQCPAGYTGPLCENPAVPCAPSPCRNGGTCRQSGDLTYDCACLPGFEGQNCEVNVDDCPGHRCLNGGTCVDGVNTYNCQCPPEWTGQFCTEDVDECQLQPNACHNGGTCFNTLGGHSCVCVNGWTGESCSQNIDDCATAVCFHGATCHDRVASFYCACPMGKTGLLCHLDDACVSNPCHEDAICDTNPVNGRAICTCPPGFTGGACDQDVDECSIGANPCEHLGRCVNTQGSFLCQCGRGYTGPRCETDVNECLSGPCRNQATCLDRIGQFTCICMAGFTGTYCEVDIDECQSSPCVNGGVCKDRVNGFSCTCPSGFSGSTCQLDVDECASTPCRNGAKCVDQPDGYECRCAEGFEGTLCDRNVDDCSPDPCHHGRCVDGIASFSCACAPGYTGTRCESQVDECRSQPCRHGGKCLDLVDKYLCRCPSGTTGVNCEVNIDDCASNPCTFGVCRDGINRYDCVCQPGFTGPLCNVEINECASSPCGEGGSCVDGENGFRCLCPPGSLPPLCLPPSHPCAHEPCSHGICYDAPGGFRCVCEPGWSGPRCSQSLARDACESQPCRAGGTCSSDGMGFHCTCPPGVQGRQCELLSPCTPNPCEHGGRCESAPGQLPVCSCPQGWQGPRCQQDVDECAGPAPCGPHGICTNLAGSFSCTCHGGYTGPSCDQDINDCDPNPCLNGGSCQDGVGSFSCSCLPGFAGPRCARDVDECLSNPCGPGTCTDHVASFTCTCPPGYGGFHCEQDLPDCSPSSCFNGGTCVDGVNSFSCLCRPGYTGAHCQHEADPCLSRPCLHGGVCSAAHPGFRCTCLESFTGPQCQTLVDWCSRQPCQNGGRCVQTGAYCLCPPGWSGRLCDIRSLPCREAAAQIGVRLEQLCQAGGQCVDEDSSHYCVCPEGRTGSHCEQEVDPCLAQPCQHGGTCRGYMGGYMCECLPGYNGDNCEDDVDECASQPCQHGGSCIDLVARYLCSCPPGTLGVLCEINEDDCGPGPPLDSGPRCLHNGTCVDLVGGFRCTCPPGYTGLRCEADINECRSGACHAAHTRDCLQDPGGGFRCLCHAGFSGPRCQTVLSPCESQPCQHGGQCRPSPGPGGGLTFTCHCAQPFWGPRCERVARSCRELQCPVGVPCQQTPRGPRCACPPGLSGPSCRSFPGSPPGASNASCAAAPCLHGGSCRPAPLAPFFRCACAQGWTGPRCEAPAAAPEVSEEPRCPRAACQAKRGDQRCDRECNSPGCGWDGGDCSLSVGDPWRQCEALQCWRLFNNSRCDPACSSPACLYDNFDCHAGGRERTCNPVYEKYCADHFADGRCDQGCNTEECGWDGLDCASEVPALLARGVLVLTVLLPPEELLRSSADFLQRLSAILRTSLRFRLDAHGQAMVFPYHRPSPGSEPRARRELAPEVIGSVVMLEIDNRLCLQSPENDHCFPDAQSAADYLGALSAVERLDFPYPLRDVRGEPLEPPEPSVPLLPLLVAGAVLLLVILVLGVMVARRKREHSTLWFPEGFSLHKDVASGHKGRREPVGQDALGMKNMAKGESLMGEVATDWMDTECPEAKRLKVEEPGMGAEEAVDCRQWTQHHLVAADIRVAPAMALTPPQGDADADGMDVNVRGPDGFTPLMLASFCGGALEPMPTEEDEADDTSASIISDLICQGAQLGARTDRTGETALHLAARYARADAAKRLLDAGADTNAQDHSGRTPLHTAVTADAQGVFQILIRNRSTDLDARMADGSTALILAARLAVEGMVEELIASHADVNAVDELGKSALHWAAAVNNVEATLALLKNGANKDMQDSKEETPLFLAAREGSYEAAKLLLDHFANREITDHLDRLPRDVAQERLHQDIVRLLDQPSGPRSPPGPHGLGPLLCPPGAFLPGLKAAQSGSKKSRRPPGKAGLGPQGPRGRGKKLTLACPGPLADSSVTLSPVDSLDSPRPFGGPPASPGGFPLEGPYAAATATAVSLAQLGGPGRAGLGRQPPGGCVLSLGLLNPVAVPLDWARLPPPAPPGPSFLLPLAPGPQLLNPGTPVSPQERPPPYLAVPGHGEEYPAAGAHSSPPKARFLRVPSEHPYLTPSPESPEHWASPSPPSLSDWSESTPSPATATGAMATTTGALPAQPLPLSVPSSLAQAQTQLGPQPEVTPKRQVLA

Row | Compound | composite z-score [1] | composite z-score [2] | composite z-score [3] | composite z-score [4] | composite z-score [5] | composite z-score [6] | composite z-score [7] | z-score [8] | composite z-score [9] | composite z-score [10] | composite z-score [11] | z-score [12] | z-score [13] | z-score [14] | composite z-score [15] | z-score [16] | composite z-score [17] | composite z-score [18] | composite z-score [19] | composite z-score [20]
1 | COCC(=C=CC[C@H](O)c1ccccc1OCCO)C[C@H](O)c1ccccn1 | -0.109 | -0.169 | -0.128 | 0.4 | -0.548 | -0.409 | 0.0876 | -0.996 (inactive) | 0.0547 | -0.0994 | 1.14 | 0.636 (inactive) | -0.422 (inactive) | -0.505 (inactive) | 3.35 | 0.723 (inactive) | -0.138 | 0.808 | -0.0439 | 0.122
2 | COc1cc2c(cc1O)C(C1CC1)N(Cc1cccc(OC(F)(F)F)c1)CC2 (stereo not given) | -0.119 | 0.257 | -0.101 | 0.248 | -0.725 | 1.39 | 0.857 | 0.329 (inactive) | -0.182 | 0.132 | 0.694 | -2.19 (inactive) | -5.25 (inactive) | -2.53 (inactive) | 1.88 | 0.394 (inactive) | -0.0575 | -0.242 | -0.167 | 0.0009
3 | COc1cc(NN2C(C(O)c3ccco3)C=CC3C(=O)N(C)C(=O)C32)cc(OC)c1OC (stereo not given) | 0.256 | 0.504 | 0.083 | 0.27 | 0.578 | 1.4 | 1.38 | -0.389 (inactive) | 0.775 | 0.837 | 0.865 | -0.0402 (inactive) | 1.06 (inactive) | 0.462 (inactive) | 0.873 | -1.87 (inactive) | 0.413 | 0.382 | -0.254 | 0.232
4 | O[C@@H](Cc1ccccc1)[C@@H](/C=C/C1CC1)N(CC#Cc1ccccc1)Cc1ccccc1Br | 1.53 | -0.614 | -0.157 | -0.763 | -0.836 | -0.0422 | -0.0401 | -0.507 (inactive) | -0.221 | -0.19 | -0.0917 | 0.298 (inactive) | 0.398 (inactive) | 1.43 (inactive) | 0.461 | 0.247 (inactive) | 0.0166 | -1.33 | -0.817 | -0.339
5 | COc1cccc(C)c1NC(=O)O[C@H]1[C@H](OC(=O)Nc2ccccc2-c2ccccc2)[C@H](OC(=O)Nc2ccccc2-c2ccccc2)[C@@H](OC)O[C@@H]1CO | -0.205 | 0.0513 | 0.137 | 0.542 | 1.46 | 1.46 | 1.14 | 0.379 (inactive) | 1.48 | -0.219 | 1.54 | 1.24 (inactive) | 0.671 (inactive) | 5.69 (inactive) | 3.18 | 0.0918 (inactive) | 0.225 | 1.14 | 1.07 | -0.0824
6 | CC1CC/C=C\[C@H]2OC34C=CCN(c5ccc6ccccc6c5)C(=O)[C@H]3N(CCCO)C(=O)[C@@H]4C2C(=O)O1 (stereo not given in full) | 0.932 | -0.541 | -0.188 | -1.25 | -0.746 | 1.19 | -0.459 | 2.62 (inactive) | -0.757 | -0.19 | -0.131 | 0.116 (inactive) | 0.398 (inactive) | 0.799 (inactive) | -0.546 | -0.696 (inactive) | -0.136 | -1.32 | -0.562 | -0.193
7 | CC(C)N1CC=CC23O[C@@H]4C=CCCOC(=O)C4[C@H]2C(=O)N(CCCO)[C@@H]3C1=O (stereo not given in full) | -0.339 | -0.0962 | -0.12 | -0.458 | -0.693 | -0.491 | 0.059 | -0.395 (inactive) | 0.002 | 0.0505 | 0.521 | -0.198 (inactive) | -0.861 (inactive) | -0.824 (inactive) | 2.1 | 2.83 (inactive) | -0.215 | -0.0322 | 0.236 | -0.226
8 | COCCOC(=O)N1C(=O)[C@@]2(c3cc(C#CCCO)ccc31)[C@H](C(=O)Nc1nc3ccccc3s1)[C@H]1C(=O)O[C@H](c3ccccc3)[C@H](c3ccccc3)N1[C@@H]2c1ccc(O)cc1 | -0.223 | 0.9 | -0.0403 | 0.83 | 1.53 | 1.07 | 0.72 | -0.948 (inactive) | 0.346 | 0.0505 | 1.54 | 1.32 (inactive) | 0.663 (inactive) | 2.23 (inactive) | 2.79 | 0.467 (inactive) | 0.027 | 0.797 | 1.03 | 0.152
9 | CN1C(=O)C2C=CC(C(O)c3cccn3C)N(Nc3ccc([N+](=O)[O-])cc3[N+](=O)[O-])C2C1=O (stereo not given) | 0.108 | -0.0125 | 0.157 | 0.162 | 1.05 | 0.392 | 0.828 | 0.351 (inactive) | 0.477 | -0.0631 | 0.0715 | 0.82 (inactive) | 1.33 (inactive) | 0.731 (inactive) | 0.711 | -0.345 (inactive) | 0.269 | 0.5 | -0.266 | 0.0365
10 | CC(C)C(CO)N1C(=O)[C@@H]2C3C(=O)OCCC/C=C\[C@H]3OC23C=CCN(c2ccc4ccccc4c2)C(=O)[C@@H]13 (stereo not given in full) | -0.08 | -0.623 | -0.076 | -0.12 | -1 | 0.99 | 1.48 | 0.759 (inactive) | -0.412 | 0.176 | -0.403 | -0.25 (inactive) | -1.45 (inactive) | -0.0641 (inactive) | 1.34 | -0.395 (inactive) | -0.0928 | -0.469 | 0.121 | -0.203
